The values that follow come from PubChem BioAssay (NCI).

Assay in all cases: NCI-60 one-dose screen, 48 h (100 = growth as untreated, 0 = no growth, -100 = all killed)
Conditions in all cases: 10 µM unless noted

Assay [1] relates to K-562 leukemia.
In assay [2] the test system is MALME-3M melanoma.
For assay [3], the system named is MDA-MB-231 breast.
The test system of assay [4] is RXF 393 renal.
Assay [5] deals with SF-268 CNS.
Assay [6] concerns SF-295 CNS.
Assay [7] concerns SF-539 CNS.
In assay [8] the test system is UACC-257 melanoma.
The subject of assay [9] is M14 melanoma.
Assay [10] deals with HCT-15 colon.
In assay [11] the test system is HT29 colon.
In assay [12] the test system is SNB-75 CNS.
In assay [13] the test system is SNB-19 CNS.
In assay [14] the test system is U251 CNS.
The subject of assay [15] is PC-3 prostate.
Assay [16] has as its system SK-MEL-5 melanoma.
Assay [17] concerns UACC-62 melanoma.
Assay [18] deals with LOX IMVI melanoma.
For assay [19], the system named is SK-MEL-28 melanoma.
The subject of assay [20] is SK-MEL-2 melanoma.

The panel holds about 83,000 compounds, 20% with a hit somewhere; the sample as a whole holds those more often.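 For each line, cells grew in 96-well plates with the test compound present at a single concentration for 48 hours.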 A number with no mark means an inactive call. Activity calls are given as the source filed them. How the source made its calls: active means growth percent below 10; inactive means the rest.

For the compound `Cn1cc(-c2cc(N)n3nc(-c4cn(C)c5ccc(Br)cc45)cc3n2)c2cc(Br)ccc21`, the growth in assay [1] is 5.07% (active); in assay [2], 102%; in [3] it was 63.3%; in assay [4] it was 147%; in assay [5], 82.5%; in assay [6], 105%. For the same compound, the growth in [7] was 85.2%; in assay [8], 109%; in [9], 65.5%; in assay [10], 41.7%; in assay [11], 4.96% (active); in assay [12], 82.2%. For the same compound, the growth was 104% in assay [13]; -37.9% (active) in assay [14]; 71.9% in [15]; 108% in assay [16]; 92.1% in assay [17]; 6.31% (active) in assay [18]. The growth in assay [19] is 97.2%; in [20] it was 120%.

Turning to `Cc1cc(=O)oc2cc(OCCCOc3ccc(/C=C/C(=O)Nc4ccc(Cl)cc4)cc3)ccc12`, the growth in assay [1] is 69.1%; in assay [2], 56.6%; in assay [3], 69.7%; in [4] it was 44.9%; in assay [5] it was 66.9%; in assay [6] it was 77.7%. Further, the growth in assay [7] is 75.6%; in assay [8], 81.5%; in assay [9], 74.2%; in assay [10] it was 60.4%; in assay [11], 98.1%; in assay [12], 73.3%. The growth was 89.6% in [13]; 56.4% in assay [14]; 67.7% in assay [15]; 55.9% in [16]; 75.7% in [17]; 40.8% in [18]. The growth in assay [19] is 75.8%; in assay [20] it was 80.4%.

On to `c1ccc2c(NCCCN3CCOCC3)c3oc4ccccc4c3nc2c1`, for which the growth is 2.74% (active) in assay [1]; -25.9% (active) in assay [2]; -27.9% (active) in assay [3]; -76.2% (active) in assay [4]; -3.87% (active) in [5]; -17.6% (active) in [6]. Moreover, the growth in assay [7] is -29.5% (active); in assay [8] it was -7.26% (active); in assay [9], -32% (active); in assay [10], 0.78% (active); in assay [11], -48.2% (active); in [12], -4.26% (active). For the same compound, the growth in assay [13] is 5.03% (active); in assay [14], -2.33% (active); in assay [15] it was 7.6% (active); in assay [16] it was -90.4% (active); in assay [17], -52.1% (active); in assay [18], -38.6% (active). The growth in assay [19] was -46.9% (active); in assay [20], -75.4% (active).

For the compound `N#Cc1nc(-c2ccccc2)oc1N1CCC(CO)C1` (configuration not stated), the growth in assay [1] was 114%; in [2], 94.3%; in assay [3] it was 101%; in assay [4], 100%; in assay [5] it was 97.7%; in assay [6] it was 105%. Besides, the growth in [7] was 93.9%; in assay [8], 105%; in [9] it was 106%; in assay [10], 104%; in assay [11] it was 107%; in assay [12], 89%. Also, the growth was 93.3% in assay [13]; 105% in [14]; 107% in assay [15]; 106% in [16]; 89.4% in [17]; 88.2% in assay [18]. Moreover, the results for the growth in assay [19] and in assay [20] were 103% and 127%, respectively.

For the compound `COc1cc(OC)c(S(=O)(=O)NNC(=O)c2ccncc2)cc1C(=O)/C=C/c1ccc(C)cc1`, the growth in assay [1] was 27.3%; in [2], 95.5%; in [3] it was 67.4%; in [4], 82.9%; in assay [5] it was 60.9%; in [6] it was 107%. Further, the growth in assay [7] was 65.3%; in [8], 99.6%; in [9], 56.4%; in assay [10] it was 85.3%; in assay [11] it was 95.1%; in [12], 73%. Moreover, the growth is 66.7% in assay [13]; 68.1% in assay [14]; 45.9% in assay [15]; 94.2% in assay [16]; 76.2% in assay [17]; 104% in assay [19]. In [20], the growth was 109%.

For the compound `COc1cc(N=Cc2sc(Nc3nccs3)nc2O)cc(OC)c1OC`, the growth in assay [1] is 84.4%; in assay [2] it was 79.2%; in assay [3] it was 79.1%; in [4] it was 99.5%; in [5], 78.8%; in [6] it was 69.9%. Further, the growth in assay [7] was 90.5%; in [8], 92.6%; in assay [9], 79.9%; in assay [10], 71.4%; in [11], 109%; in assay [12], 73.6%. The growth in assay [13] was 78.2%; in assay [14], 84.7%; in assay [15], 80.9%; in [16], 87.6%; in assay [17] it was 75.5%; in assay [19] it was 84.2%. Moreover, the growth in assay [20] was 74%.

For `O=C(c1ccc(O)cc1)C1[C@H](c2ccc(Cl)cc2)[C@@H](c2ccccc2)NC12C(=O)Nc1ccc(Cl)cc12` (some centres not stated), the growth in assay [1] was 28.1%; in assay [2] it was 74.5%; in assay [3], 48.6%; in [4], 27.7%; in assay [5], 37.7%; in [6], 41.1%. Besides, the growth was 66.4% in assay [7]; 62.9% in assay [8]; 47.7% in [9]; 28.9% in assay [10]; 4.23% (active) in assay [11]; 46.2% in assay [12]. For the same compound, the growth in assay [13] is 63%; in assay [14] it was 29.6%; in assay [15], 24.6%; in [16], 67.3%; in assay [17] it was 53.6%; in assay [18], 26.8%. Moreover, the growth in assay [19] is 76.2%; in assay [20], 57%.

`O=C1NC(=C(Cl)Cl)/C(=N/S(=O)(=O)N2CCCCC2CC2(C(F)(F)F)N=N2)N1` (configuration not stated): the growth in assay [1] is 2.72% (active); in [2] it was -71% (active); in assay [3], -21.4% (active); in assay [4] it was -28.8% (active); in assay [5] it was 49.3%; in assay [6], 99.3%. The growth was -22% (active) in [7]; 82.6% in assay [8]; 24.4% in assay [9]; -67.3% (active) in [10]; -25.7% (active) in assay [11]; 101% in assay [12]. Moreover, the growth in assay [13] was 40.8%; in assay [14], -1.13% (active); in assay [15], 60.5%; in assay [16], 95.3%; in [17], 38.4%; in assay [19], 7.84% (active). Further, the growth in assay [20] is -4.45% (active).
